Assay results as given in PubChem BioAssay AID463173 (ICCB-Longwood Screening Facility, Harvard Medical School, 2010).
Hit rate of the full screen: of about 52,000 compounds, about 4,300 (8.3%) were called active. The list comes from a sample in which actives are over-represented; it also holds similar structures and randomly drawn compounds. A number with no mark means an inactive call. No stated cut-off is given here; in the data, active means survival mostly below about 52% (no sharp cut-off); inactive means mostly above about 56%.

System: DeltatarO mutant
Experiment: growth inhibition of S. aureus wild type versus tarO mutant, primary screen, teichoic acid synthesis inhibitors, RN4220, OD600 (AID 463173)
Details: OD600, 18 h, active compounds read low, screened at 18.75 µg/mL (by protocol)

First: O=C(NCc1ccccc1)c1ccc(CSc2nc3cccnc3n2Cc2cccc(F)c2)cc1
Second: CCc1ccc(CNC(=O)c2ccc(-c3nc(CS(=O)(=O)c4ccccc4)c(C)o3)cc2)cc1
The survival of the first is higher: 101% for the first, 54% for the second.

Going from `COC(=O)c1ccc2c(c1)N(CC(=O)Nc1cccc(Cl)c1C)C(=O)c1ccccc1S2` to `Cc1ccc(-c2cn(-c3cccc(Cl)c3)c(S(=O)(=O)CC(=O)Nc3ccccc3F)n2)cc1`, the survival falls from 74% to 61%.

Compared with `CC(C)c1ccc2c(c1)NC(c1ccncc1)=NC(c1cccs1)=N2`, `Clc1ccc2c(c1)NC(c1ccncc1)=NC(c1cccs1)=N2` is higher in survival: 72% for the first, 76% for the second.

Going from `FC(F)(F)Oc1ccc2c(c1)NC(c1ccncc1)=NC(c1cccs1)=N2` to `CCOc1ccc(C2=NC(c3cccs3)=Nc3ccc(C(C)C)cc3N2)cc1`, the survival falls from 91% to 58%.

Going from `CCCCOc1cccc(C(=O)Nc2cccc(-c3nc4ncccc4o3)c2C)c1` to `CCOc1ccccc1N1CC(c2nc3ccccc3n2CCCCOc2ccccc2)CC1=O` (stereo not drawn), the survival rises from 47% to 59%.

First: COc1ccc(NC(=O)[C@@H](c2ccccc2)N2Cc3ccccc3C2=O)cc1OC
Second: CCOc1ccccc1N1CC(c2nc3ccccc3n2CCCOc2ccccc2OC)CC1=O (stereo not drawn)
The survival of the first is lower: 62% for the first, 76% for the second.

Compared with `COc1cccc(CNC(=O)C2CCN(c3ncnc4c3nc3n4CCCCC3)CC2)c1`, `c1ccc(Nc2nc(N3CCCCC3)nc(N3CCCCC3)n2)cc1` is higher in survival: 86% for the first, 106% for the second.

Compared with `COc1ccc(CNc2nc(-c3ccco3)nn2C(=O)CC(C)C)cc1`, `COc1ccc(C2=NC(C)(C)N(CC(=O)Nc3cccc(C)c3)C2=O)cc1` is lower in survival: 103% for the first, 76% for the second.

Going from `O=C(CS(=O)(=O)c1nc(-c2ccc(Cl)cc2)cn1-c1ccccc1)Nc1cccc(Cl)c1` to `Cc1ccc(OCCCn2c(C3CC(=O)N(c4cccc(Cl)c4)C3)nc3ccccc32)c(C)c1` (stereo not drawn), the survival rises from 68% to 76%.

Going from `CN1CCN(C(=O)C(=O)Nc2c3c(nn2-c2cccc(Cl)c2)CSC3)CC1` to `CC(C)(C)OC(=O)N1CCC(c2c(C(=O)O)cnn2-c2ccc(F)cc2F)CC1`, the survival rises from 76% to 87%.

Going from `O=C(NCc1ccccc1Cl)c1cc2ccccc2o1` to `O=C(NC1CC(=O)N(c2ccccc2)C1)c1cc2ccccc2o1` (stereo not drawn), the survival rises from 74% to 89%.

Compared with `Cc1ccc(N2CC(NC(=O)c3cc4ccccc4o3)CC2=O)cc1` (stereo not drawn), `COCCNC(=O)c1cc2ccccc2o1` is higher in survival: 99% for the first, 104% for the second.

Going from `COc1ccc(CN2CCCN(CC(=O)Nc3ccc4c(c3)OCCO4)S2(=O)=O)cc1` to `COc1ccc(-n2c(=O)c3ccc(C(=O)NCc4ccc(C)cc4)cc3n(Cc3ccc(F)cc3Cl)c2=O)cc1`, the survival rises from 74% to 99%.

Compared with `O=C1c2ccccc2C(=O)N1CCCn1nnc(-c2ccc(N3CCOCC3)cc2)n1`, `Cc1ccc(Nc2c(-c3ccc(N4CCOCC4)cc3)nc3ncccn23)cc1C` is higher in survival: 74% for the first, 88% for the second.

Going from `C=CCNc1nc(Cl)nc(Cl)n1` to `CC(C)Nc1nc(Cl)nc(NCCO)n1`, the survival rises from 99% to 110%.

Compared with `Cc1ccc(-n2ncc3c(=O)n(Cc4cccc(Cl)c4)cnc32)cc1C`, `CC(=O)N(Cc1ccccc1)Cc1cc2cc(C)ccc2n2nnnc12` is lower in survival: 91% for the first, 77% for the second.

Compared with `COc1cc(NS(=O)(=O)c2cc(Br)cc3c2N(C(=O)C2CC2)CC3)cc(OC)c1`, `Cc1ccc(NS(=O)(=O)c2cc(Br)cc3c2N(C(=O)C2CC2)CC3)cc1C` is lower in survival: 99% for the first, 95% for the second.

First: CCCCN(Cc1ccccc1)S(=O)(=O)c1cc(Br)cc2c1N(C(=O)C1CC1)CC2
Second: CCN(Cc1ccccc1)S(=O)(=O)c1cc(Br)cc2c1N(C(=O)C1CC1)CC2
The survival of the first is lower: 57% for the first, 58% for the second.

Compared with `COc1ccccc1CNS(=O)(=O)c1cc(Br)cc2c1N(C(=O)C1CC1)CC2`, `CCOc1ccc(NS(=O)(=O)c2cc(Br)cc3c2N(C(=O)C2CC2)CC3)cc1` is higher in survival: 58% for the first, 79% for the second.

Going from `CC(=O)Nc1ccc(NS(=O)(=O)c2cc(Br)cc3c2N(C(=O)C2CC2)CC3)cc1` to `CC(C)c1ccc(NS(=O)(=O)c2cc(Br)cc3c2N(C(=O)C2CC2)CC3)cc1`, the survival falls from 74% to 56%.

Compared with `CCC(C)Nc1nc2c(c(=O)[nH]c(=O)n2C)n1Cc1ccc(F)cc1` (stereo not drawn), `O=c1c2sc3ccccc3c2n(Cc2ccc(Cl)cc2)c(=O)n1Cc1ccco1` is higher in survival: 73% for the first, 83% for the second.

Compared with `Cc1cc(C)c(NC(=O)CN(c2ccccc2)S(=O)(=O)N(C)C)c(C)c1`, `O=C(CCS(=O)(=O)c1cc(Br)cc2c1N(C(=O)C1CC1)CC2)NCc1ccccc1Cl` is higher in survival: 66% for the first, 100% for the second.

Compared with `CCCc1ccc(OCC(=O)Nc2sc3c(c2C(=O)OCC)CCC(C(C)(C)C)C3)cc1` (stereo not drawn), `COc1ccc(Nc2nc(N)nc(N)c2S(=O)(=O)c2ccccc2)cc1` is lower in survival: 125% for the first, 78% for the second.

Going from `Fc1ccc(Nc2nc(Nc3ccc(F)cc3)nc(N3CCOCC3)n2)cc1` to `NNc1nc(N2CCOCC2)nc(N2CCOCC2)n1`, the survival falls from 87% to 76%.

With `Fc1ccc2c(c1)NC(c1ccncc1)=NC(c1cccs1)=N2` the survival was 30% (active).
In the case of `CC(C)c1ccc2c(c1)NC(c1ccc(F)cc1)=NC(c1cccs1)=N2`, the survival is reported as 45% (active).
For `O=C(CS(=O)(=O)c1nc(-c2ccc(Cl)cc2)cn1-c1ccccc1)Nc1ccc(F)cc1F`, the survival was 50% (active).
In the case of `O=C(NC1CC(=O)N(c2ccc(Cl)cc2)C1)c1cc2ccccc2o1` (stereo not drawn), the survival is reported as 52% (active).
In the case of `O=C(NCc1ccc(Cl)cc1)c1cc2ccccc2o1`, the survival is reported as 61% (active).
For `CCCNc1nc(Cl)nc(Cl)n1`, the survival was 62% (active).
For `COc1ccc(Cl)cc1NS(=O)(=O)c1cc(Br)cc2c1N(C(=O)C1CC1)CC2`, the survival was 55% (active).
In the case of `CN(Cc1ccccc1)S(=O)(=O)c1cc(Br)cc2c1N(C(=O)C1CC1)CC2`, the survival is reported as 34% (active).
With `O=C(C1CC1)N1CCc2cc(Br)cc(S(=O)(=O)Nc3ccc(C(F)(F)F)cc3)c21` the survival was 41% (active).
In the case of `CCc1ccccc1NS(=O)(=O)c1cc(Br)cc2c1N(C(=O)C1CC1)CC2`, the survival is reported as 52% (active).
In the case of `Cc1ccc(Nc2nc(Nc3ccc(C)c(C)c3)nc(N3CCOCC3)n2)cc1C`, the survival is reported as 34% (active).
With `Cc1cccc(Nc2nc(Nc3cccc(C)c3)nc(N3CCOCC3)n2)c1` the survival was 1% (active).
For `CCCCN1CC(c2nc3ccccc3n2CCCCOc2cc(C)ccc2C)CC1=O` (stereo not drawn), the survival was 15% (active).
In the case of `CCOc1ccccc1N1CC(c2nc3ccccc3n2CCCCOc2cc(C)ccc2C)CC1=O` (stereo not drawn), the survival is reported as 47% (active).
In the case of `CCCCN1CC(c2nc3ccccc3n2CCCCOc2ccc(C)cc2C)CC1=O` (stereo not drawn), the survival is reported as 13% (active).
